According to the supplement of paper PMC10849652:
Of roughly 7,900 targets only a part is listed; those with a hit were picked by preference. About 0.6% of all pairs of compound and target were hits.

Tests used:
Test in all cases: log2 fold change, soluble protein after heating vs DMSO (PISA); higher = thermal stabilisation; K562 cells, 10 uM, 30 min; active = over 0.2 and 3.5 SD of the protein, either way, in both replicates (recomputed)
[1] = compound: CS(=O)(=O)c1ccc(-c2cnc(N)c(C(=O)Nc3ccccc3)n2)cc1
Procedure, shortened: (§1)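 K562 cells at 2×10^6 cells/mL were treated for 30 min with 10 μM compound, and aliquots were heated for 3 min over 48°C-58°C before pooling. Extraction used PBS with 0.5% NP-40 at 4°C, and soluble protein was the supernatant after 21,000xg for 90 min, measured by TMTpro 16plex LC-MS/MS with channel sums equalised. Thermal stability values, relative to control samples and from duplicates, are log2 fold changes.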

crizotinib = compound: C[C@@H](Oc1cc(-c2cnn(C3CCNCC3)c2)cnc1N)c1c(Cl)ccc(F)c1Cl [crizotinib]
Procedure, shortened: as §1

[2] = compound: C[C@@H]1COCCN1C2=NC(=NC(=C2)C3(CC3)S(=O)(=O)C)C4=C5C=CNC5=CC=C4
Procedure, shortened: as §1

[3] = compound: C[C@H](C1=CC=C(C=C1)C(=O)NC2=C3C=CNC3=NC=C2)N
Procedure, shortened: as §1

duvelisib = compound: C[C@H](Nc1ncnc2nc[nH]c12)c1cc2cccc(Cl)c2c(=O)n1-c1ccccc1 [duvelisib]
Procedure, shortened: as §1

gandotinib = compound: Cc1cc(Nc2cc(CN3CCOCC3)c3nc(C)c(Cc4ccc(Cl)cc4F)n3n2)n[nH]1 [gandotinib]
Procedure, shortened: as §1

tozasertib = compound: Cc1cc(Nc2cc(N3CCN(C)CC3)nc(Sc3ccc(NC(=O)C4CC4)cc3)n2)n[nH]1 [tozasertib]
Procedure, shortened: as §1

[4] = compound: Cc1cc(SCc2sc(-c3ccc(C(F)(F)F)cc3)nc2C)ccc1OCC(=O)O
Procedure, shortened: as §1

doramapimod = compound: Cc1ccc(-n2nc(C(C)(C)C)cc2NC(=O)Nc2ccc(OCCN3CCOCC3)c3ccccc23)cc1 [doramapimod]
Procedure, shortened: as §1

ispinesib = compound: Cc1ccc(C(=O)N(CCCN)[C@@H](c2nc3cc(Cl)ccc3c(=O)n2Cc2ccccc2)C(C)C)cc1 [ispinesib]
Procedure, shortened: as §1

Measured: log2 fold change

PLBD1 (UniProt Q6P4A8)
inactive: [1] -0.01 | crizotinib -0.082 | [2] 0.009 | [3] -0.032 | duvelisib 0.01 | gandotinib 0.011 | tozasertib -0.005 | [4] -0.032 | doramapimod -0.007 | ispinesib 0.016

PRKCG (UniProt P05129)
inactive: [1] 0.078 | crizotinib -0.005 | [2] 0.188 | [3] 0.028 | duvelisib 0.244 | gandotinib -0.149 | tozasertib -0.04 | [4] 0.11 | doramapimod -0.029 | ispinesib 0

PTP4A1 (UniProt Q93096)
inactive: [1] 0.04 | crizotinib 0.036 | [2] -0.006 | [3] -0.094 | duvelisib -0.013 | gandotinib -0.116 | tozasertib 0.018 | [4] -0.039 | doramapimod -0.037 | ispinesib 0.039

POLR3D (UniProt P05423)
Sequence of UniProt P05423 (P05423 whole entry, looked up): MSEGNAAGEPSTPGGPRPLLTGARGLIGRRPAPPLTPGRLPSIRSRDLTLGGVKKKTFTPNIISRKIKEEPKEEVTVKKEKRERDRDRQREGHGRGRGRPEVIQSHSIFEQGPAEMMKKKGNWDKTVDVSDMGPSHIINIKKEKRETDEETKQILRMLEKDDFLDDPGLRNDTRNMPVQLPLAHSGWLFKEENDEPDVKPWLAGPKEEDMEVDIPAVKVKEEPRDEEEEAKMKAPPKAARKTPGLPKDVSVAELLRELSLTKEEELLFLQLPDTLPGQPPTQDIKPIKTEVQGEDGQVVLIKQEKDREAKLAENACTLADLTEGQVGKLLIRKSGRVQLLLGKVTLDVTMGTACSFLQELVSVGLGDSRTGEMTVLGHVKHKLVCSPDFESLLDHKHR
inactive: [1] 0.088 | crizotinib -0.035 | [2] -0.064 | [3] 0.112 | duvelisib 0.011 | gandotinib -0.056 | tozasertib -0.063 | [4] -0.085 | doramapimod 0.022 | ispinesib -0.05

PPP2R5C isoform 4 (UniProt Q13362)
Sequence of UniProt Q13362 (Q13362 whole entry, looked up): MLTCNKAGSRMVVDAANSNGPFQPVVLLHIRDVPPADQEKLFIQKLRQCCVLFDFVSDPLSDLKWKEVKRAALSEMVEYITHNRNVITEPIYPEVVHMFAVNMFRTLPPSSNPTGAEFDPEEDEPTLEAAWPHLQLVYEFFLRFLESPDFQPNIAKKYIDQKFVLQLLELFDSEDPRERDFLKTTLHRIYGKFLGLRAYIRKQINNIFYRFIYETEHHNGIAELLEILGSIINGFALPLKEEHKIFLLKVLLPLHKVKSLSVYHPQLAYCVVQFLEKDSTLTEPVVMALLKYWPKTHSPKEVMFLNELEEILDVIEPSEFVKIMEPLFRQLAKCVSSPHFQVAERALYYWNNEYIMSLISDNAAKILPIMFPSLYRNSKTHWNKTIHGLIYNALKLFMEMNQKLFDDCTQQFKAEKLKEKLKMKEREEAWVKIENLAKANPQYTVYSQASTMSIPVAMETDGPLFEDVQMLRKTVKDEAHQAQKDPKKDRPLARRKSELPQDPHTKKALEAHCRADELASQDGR
inactive: [1] 0.031 | crizotinib -0.021 | [2] -0.177 | [3] 0.029 | duvelisib 0.066 | gandotinib -0.011 | tozasertib -0.055 | [4] -0.01 | doramapimod -0.06 | ispinesib -0.036

PPP2R5A (UniProt Q15172)
inactive: [1] -0.018 | crizotinib -0.154 | [2] 0.014 | [3] 0.022 | duvelisib 0.033 | gandotinib -0.21 | tozasertib -0.049 | [4] 0.072 | doramapimod -0.019 | ispinesib -0.056

PSMD7 (UniProt P51665)
inactive: [1] 0.077 | crizotinib -0.001 | [2] -0.053 | [3] 0.072 | duvelisib -0.073 | gandotinib 0.078 | tozasertib 0.003 | [4] -0.003 | doramapimod 0.069 | ispinesib 0.018

PTDSS1 (UniProt P48651)
inactive: [1] -0.029 | crizotinib -0.141 | [2] -0.05 | [3] 0.209 | duvelisib -0.225 | gandotinib -0.039 | tozasertib -0.048 | [4] 0.105 | doramapimod 0.151 | ispinesib -0.326

PIP4P2 (UniProt Q8N4L2)
Sequence of UniProt Q8N4L2 (Q8N4L2 whole entry, looked up): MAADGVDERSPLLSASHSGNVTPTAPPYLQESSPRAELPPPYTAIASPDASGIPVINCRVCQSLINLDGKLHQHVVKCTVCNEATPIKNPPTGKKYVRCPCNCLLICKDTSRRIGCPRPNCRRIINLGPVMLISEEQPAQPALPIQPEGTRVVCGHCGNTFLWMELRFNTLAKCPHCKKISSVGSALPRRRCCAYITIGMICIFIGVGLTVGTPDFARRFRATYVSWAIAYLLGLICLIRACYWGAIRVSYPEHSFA
inactive: [1] -0.057 | [2] 0.013 | [3] -0.058 | duvelisib 0.068 | gandotinib 0.017 | tozasertib -0.041 | [4] 0.013 | doramapimod -0.032
active: crizotinib -0.3 | ispinesib -0.569

PHKA2 (UniProt P46019)
inactive: [1] -0.247 | crizotinib -0.076 | [2] 0.051 | [3] -0.108 | duvelisib 0.022 | gandotinib -0.083 | tozasertib -0.052 | [4] 0.071 | doramapimod 0.053 | ispinesib -0.013

PIK3R1 (UniProt P27986)
active: duvelisib 0.232
inactive: [1] 0.033 | crizotinib -0.044 | [2] 0.002 | [3] 0.022 | gandotinib -0.038 | tozasertib -0.026 | [4] 0.051 | doramapimod 0.056 | ispinesib -0.079

POLD1 (UniProt P28340)
inactive: [1] 0.019 | crizotinib -0.042 | [2] 0.041 | [3] -0.025 | duvelisib 0.004 | gandotinib 0.036 | tozasertib 0.016 | [4] 0.046 | doramapimod -0.018 | ispinesib -0.01

PGK2 (UniProt P07205)
Sequence of UniProt P07205 (P07205 whole entry, looked up): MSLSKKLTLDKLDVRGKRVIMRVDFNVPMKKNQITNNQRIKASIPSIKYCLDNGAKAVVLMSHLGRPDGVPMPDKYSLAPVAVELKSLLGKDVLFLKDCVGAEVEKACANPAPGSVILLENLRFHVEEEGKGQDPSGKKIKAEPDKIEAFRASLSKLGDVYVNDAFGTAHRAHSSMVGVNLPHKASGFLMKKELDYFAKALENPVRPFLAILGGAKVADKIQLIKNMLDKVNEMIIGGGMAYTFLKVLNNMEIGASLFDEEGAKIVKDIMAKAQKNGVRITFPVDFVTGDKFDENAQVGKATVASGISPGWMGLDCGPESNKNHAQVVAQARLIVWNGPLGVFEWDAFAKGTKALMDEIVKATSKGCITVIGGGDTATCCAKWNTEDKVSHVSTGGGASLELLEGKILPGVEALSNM
inactive: [1] 0.016 | crizotinib 0.029 | [2] 0.075 | [3] -0.002 | duvelisib 0.062 | gandotinib 0.078 | tozasertib -0.033 | [4] -0.093 | doramapimod -0.109 | ispinesib 0.024

PLSCR1 (UniProt O15162)
active: ispinesib -0.619
inactive: [1] 0.079 | crizotinib 0.017 | [2] 0.101 | [3] -0.024 | duvelisib 0.037 | gandotinib -0.096 | tozasertib -0.075 | [4] -0.017 | doramapimod 0.042

PARP1 (UniProt P09874)
inactive: [1] 0.088 | crizotinib 0.037 | [2] 0.007 | [3] 0.012 | duvelisib 0.102 | gandotinib -0.029 | tozasertib 0.08 | [4] 0.165 | doramapimod -0.065 | ispinesib -0.126

PRKAB1 (UniProt Q9Y478)
inactive: [1] 0.013 | [2] 0.029 | [3] -0.063 | duvelisib 0.01 | gandotinib -0.057 | tozasertib -0.013 | [4] 0.069 | doramapimod 0.013 | ispinesib -0.013
active: crizotinib -0.252

QKI (UniProt Q96PU8)
inactive: [1] -0.057 | crizotinib 0.075 | [2] 0.046 | [3] -0.079 | duvelisib 0.032 | gandotinib -0.093 | tozasertib 0.027 | [4] 0.034 | doramapimod 0 | ispinesib -0.034

PPIL4 (UniProt Q8WUA2)
Sequence of UniProt Q8WUA2 (Q8WUA2 whole entry, looked up): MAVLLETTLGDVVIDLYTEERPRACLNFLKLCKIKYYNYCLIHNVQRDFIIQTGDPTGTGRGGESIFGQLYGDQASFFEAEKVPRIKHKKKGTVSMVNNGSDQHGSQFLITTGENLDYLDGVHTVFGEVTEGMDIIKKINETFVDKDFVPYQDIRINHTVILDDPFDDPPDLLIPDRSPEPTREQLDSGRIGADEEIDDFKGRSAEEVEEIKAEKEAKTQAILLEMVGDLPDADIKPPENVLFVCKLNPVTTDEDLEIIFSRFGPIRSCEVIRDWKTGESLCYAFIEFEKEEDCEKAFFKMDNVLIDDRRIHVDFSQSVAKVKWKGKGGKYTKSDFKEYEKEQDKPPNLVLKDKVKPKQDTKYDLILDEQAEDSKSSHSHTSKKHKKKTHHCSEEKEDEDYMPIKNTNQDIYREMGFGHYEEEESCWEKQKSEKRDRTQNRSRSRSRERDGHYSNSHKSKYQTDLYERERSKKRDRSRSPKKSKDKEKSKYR
inactive: [1] -0.022 | crizotinib -0.013 | [2] 0.027 | [3] -0.01 | duvelisib 0.025 | gandotinib 0 | tozasertib -0.026 | [4] 0.021 | doramapimod 0.019 | ispinesib -0.017

PSMB4 (UniProt P28070)
Sequence of UniProt P28070 (P28070 whole entry, looked up): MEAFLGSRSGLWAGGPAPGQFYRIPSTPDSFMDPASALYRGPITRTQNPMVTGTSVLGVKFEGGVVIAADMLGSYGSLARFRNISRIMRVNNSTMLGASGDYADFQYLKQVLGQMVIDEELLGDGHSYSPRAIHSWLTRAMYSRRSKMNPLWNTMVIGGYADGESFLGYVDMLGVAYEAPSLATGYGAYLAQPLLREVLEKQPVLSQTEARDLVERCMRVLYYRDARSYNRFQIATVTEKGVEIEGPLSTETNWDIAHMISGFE
inactive: [1] 0.014 | crizotinib 0.03 | [2] -0.09 | [3] 0.064 | duvelisib -0.04 | gandotinib 0.08 | tozasertib -0.002 | [4] -0.018 | doramapimod 0.021 | ispinesib 0.015

PHF5A (UniProt Q7RTV0)
inactive: [1] 0.013 | crizotinib 0.074 | [2] -0.061 | [3] -0.072 | duvelisib 0 | gandotinib -0.009 | tozasertib 0.043 | [4] -0.031 | doramapimod -0.093 | ispinesib 0.094

PSMD1 (UniProt Q99460)
inactive: [1] -0.009 | crizotinib -0.002 | [2] -0.075 | [3] 0.047 | duvelisib -0.081 | gandotinib 0 | tozasertib 0.054 | [4] 0.017 | doramapimod 0.036 | ispinesib 0.048

PI4K2A (UniProt Q9BTU6)
active: ispinesib -0.244
inactive: [1] 0.031 | crizotinib -0.185 | [2] 0.032 | [3] 0 | duvelisib 0.043 | gandotinib -0.004 | tozasertib -0.009 | [4] 0.001 | doramapimod 0.015

PSMD12 (UniProt O00232)
inactive: [1] 0.053 | crizotinib 0.009 | [2] -0.03 | [3] 0.073 | duvelisib -0.053 | gandotinib 0.029 | tozasertib 0.068 | [4] 0.057 | doramapimod 0.019 | ispinesib 0.003

PEX16 isoform 2 (UniProt Q9Y5Y5)
Sequence of UniProt Q9Y5Y5 (Q9Y5Y5 whole entry, looked up): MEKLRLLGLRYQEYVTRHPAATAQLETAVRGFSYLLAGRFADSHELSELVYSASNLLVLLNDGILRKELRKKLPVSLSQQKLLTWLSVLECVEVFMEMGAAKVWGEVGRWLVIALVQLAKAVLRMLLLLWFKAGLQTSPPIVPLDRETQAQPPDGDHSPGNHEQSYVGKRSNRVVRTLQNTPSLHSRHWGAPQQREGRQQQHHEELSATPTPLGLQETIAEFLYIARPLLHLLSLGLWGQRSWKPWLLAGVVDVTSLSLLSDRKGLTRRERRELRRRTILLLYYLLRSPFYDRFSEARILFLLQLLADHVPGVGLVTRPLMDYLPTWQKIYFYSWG
inactive: [1] -0.001 | crizotinib -0.142 | [2] 0.052 | [3] -0.072 | duvelisib 0.096 | gandotinib -0.104 | tozasertib 0.018 | [4] 0.057 | doramapimod 0.106 | ispinesib -0.23

PDE2A (UniProt O00408)
Sequence of UniProt O00408 (O00408 whole entry, looked up): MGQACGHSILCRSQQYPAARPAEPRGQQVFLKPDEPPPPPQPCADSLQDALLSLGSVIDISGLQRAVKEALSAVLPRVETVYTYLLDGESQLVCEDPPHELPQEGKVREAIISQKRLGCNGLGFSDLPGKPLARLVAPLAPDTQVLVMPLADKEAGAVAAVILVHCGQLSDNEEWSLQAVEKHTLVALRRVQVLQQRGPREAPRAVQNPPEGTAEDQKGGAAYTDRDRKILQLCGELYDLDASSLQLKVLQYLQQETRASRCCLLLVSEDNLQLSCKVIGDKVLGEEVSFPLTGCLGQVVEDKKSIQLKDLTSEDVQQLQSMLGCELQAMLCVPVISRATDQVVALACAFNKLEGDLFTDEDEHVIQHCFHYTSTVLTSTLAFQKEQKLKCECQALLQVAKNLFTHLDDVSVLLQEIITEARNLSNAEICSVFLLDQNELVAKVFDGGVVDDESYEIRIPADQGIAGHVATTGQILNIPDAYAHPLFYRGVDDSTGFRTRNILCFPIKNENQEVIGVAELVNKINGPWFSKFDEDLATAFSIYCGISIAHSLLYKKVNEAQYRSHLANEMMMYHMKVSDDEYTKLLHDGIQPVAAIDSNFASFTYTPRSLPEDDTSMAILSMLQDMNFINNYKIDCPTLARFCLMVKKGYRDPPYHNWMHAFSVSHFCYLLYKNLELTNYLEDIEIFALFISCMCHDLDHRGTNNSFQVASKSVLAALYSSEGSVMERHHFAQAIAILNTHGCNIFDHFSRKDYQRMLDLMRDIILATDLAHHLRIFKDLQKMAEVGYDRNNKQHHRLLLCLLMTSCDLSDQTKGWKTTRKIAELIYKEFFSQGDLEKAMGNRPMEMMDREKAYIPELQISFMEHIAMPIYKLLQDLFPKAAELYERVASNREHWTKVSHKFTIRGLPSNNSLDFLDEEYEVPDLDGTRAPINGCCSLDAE
inactive: [1] -0.064 | crizotinib 0.004 | [2] 0.223 | [3] -0.108 | duvelisib 0.034 | gandotinib 0.117 | tozasertib -0.105 | [4] 0.045 | doramapimod -0.026 | ispinesib -0.067

PIP4K2C (UniProt Q8TBX8)
active: [1] 1.06
inactive: crizotinib -0.058 | [2] 0.042 | [3] 0.063 | duvelisib 0.047 | gandotinib 0.033 | tozasertib 0.018 | [4] 0.057 | doramapimod -0.044 | ispinesib 0.009

PJA2 (UniProt O43164)
inactive: [1] 0.032 | crizotinib -0.042 | [2] -0.126 | [3] 0.091 | duvelisib -0.021 | gandotinib 0.097 | tozasertib -0.018 | [4] -0.118 | doramapimod 0.033 | ispinesib -0.098

PRKD2 isoform 3 (UniProt Q9BZL6)
inactive: [1] -0.275 | crizotinib -0.39 | [2] 0.108 | [3] -0.111 | duvelisib 0.066 | gandotinib 0.017 | tozasertib 0.048 | [4] -0.014 | doramapimod 0.023 | ispinesib -0.129

POLA2 (UniProt Q14181)
Sequence of UniProt Q14181 (Q14181 whole entry, looked up): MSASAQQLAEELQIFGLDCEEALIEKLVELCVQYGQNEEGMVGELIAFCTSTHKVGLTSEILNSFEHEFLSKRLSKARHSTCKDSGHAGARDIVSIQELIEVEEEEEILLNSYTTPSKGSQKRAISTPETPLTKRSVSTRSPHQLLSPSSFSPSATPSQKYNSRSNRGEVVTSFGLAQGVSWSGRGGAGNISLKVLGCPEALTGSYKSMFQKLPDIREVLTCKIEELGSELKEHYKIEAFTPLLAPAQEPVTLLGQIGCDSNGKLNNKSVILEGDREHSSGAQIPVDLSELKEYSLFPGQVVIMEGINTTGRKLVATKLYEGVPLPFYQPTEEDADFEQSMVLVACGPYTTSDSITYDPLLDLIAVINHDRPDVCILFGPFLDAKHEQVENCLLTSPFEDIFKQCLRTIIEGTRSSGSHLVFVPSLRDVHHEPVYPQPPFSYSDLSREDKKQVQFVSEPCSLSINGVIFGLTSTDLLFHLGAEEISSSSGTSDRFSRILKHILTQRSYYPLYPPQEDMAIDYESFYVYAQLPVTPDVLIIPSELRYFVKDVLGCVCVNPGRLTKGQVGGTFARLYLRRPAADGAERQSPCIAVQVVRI
active: gandotinib -0.287
inactive: [1] 0.116 | crizotinib -0.026 | [2] 0.143 | [3] -0.036 | duvelisib 0.121 | tozasertib 0.091 | [4] 0.047 | doramapimod -0.013 | ispinesib -0.028

PPP6R1 (UniProt Q9UPN7)
inactive: [1] -0.013 | crizotinib -0.018 | [2] 0.125 | [3] 0.012 | duvelisib 0.027 | gandotinib -0.078 | tozasertib 0.084 | [4] -0.01 | doramapimod 0.01 | ispinesib -0.002
